Test results from PubChem BioAssay (NCI).
This is part of a sample that, as a whole, favours compounds with a hit. Of some 79,000 tested, about 15% had one in any assay. A number with no mark means an inactive call. The source made the active and inactive calls. Rule as the data show it: active = growth inhibition above about 70%; inactive = the rest.

Tests used:
[1] = NCI Yeast Anticancer Drug Screen. Data for the rad52 strain (AID 147);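 also: 0% = growth of vehicle-treated control cultures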; settings: S. cerevisiae rad52 mutant growth inhibition, active compounds read high
Summary of the method: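 Here a repair-compromised yeast strain receives each compound; its growth is then quantified and normalised to vehicle-only controls.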

[2] = NCI Yeast Anticancer Drug Screen. Data for the wt1 strain (AID 149);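 also: 0% = growth of vehicle-treated wt1 cultures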; settings: S. cerevisiae wt1 strain (SPY 50644) growth inhibition, active compounds read high
Summary of the method: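 Each compound is tested on wt1 yeast and the loss of growth versus vehicle gives the inhibition value.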

[3] = NCI Yeast Anticancer Drug Screen. Data for the rad50EPP+ strain (AID 151);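 also: 0% = growth of vehicle-treated control cultures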; settings: S. cerevisiae rad50 mutant strain, active compounds read high
Summary of the method: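 Read-out is yeast growth inhibition relative to vehicle; cells used were the rad50EPP+ strain.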

[4] = NCI Yeast Anticancer Drug Screen. Data for the mgt1 strain (AID 153); settings: S. cerevisiae mgt1 mutant growth inhibition, active compounds read high
Summary of the method: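 Measured: inhibition of mgt1 yeast growth by compound, normalized to vehicle-treated cultures.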

[5] = NCI Yeast Anticancer Drug Screen. Data for the rad50 strain (AID 155);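 also: 0% = growth of vehicle-only cultures of the same strain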; settings: S. cerevisiae rad50 strain growth inhibition, active compounds read high
Summary of the method: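 Vehicle-treated cultures provide the reference for the growth inhibition reported for compound-exposed, repair-deficient yeast.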

[6] = NCI Yeast Anticancer Drug Screen. Data for the mec2-1 strain (AID 157); settings: S. cerevisiae mec2-1 strain, active compounds read high
Summary of the method: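 Using mec2-1 yeast: add compound, measure growth, express inhibition versus vehicle-treated cultures.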

[7] = NCI Yeast Anticancer Drug Screen. Data for the rad14 strain (AID 159);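 also: 0% = growth of vehicle-treated control cultures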; settings: S. cerevisiae rad14 strain growth inhibition, active compounds read high
Summary of the method: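 Inhibition of growth is reported for a repair-deficient yeast mutant following compound treatment, calculated relative to cultures that received vehicle.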

[8] = NCI Yeast Anticancer Drug Screen. Data for the sgs1 mgt1 strain (AID 161);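 also: 0% = growth of cultures given vehicle only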; settings: S. cerevisiae sgs1 mgt1 strain, active compounds read high
Summary of the method: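 Yeast cells carrying a defined DNA-repair defect were exposed to test compounds. Growth inhibition was measured relative to vehicle-treated controls.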

[9] = NCI Yeast Anticancer Drug Screen. Data for the CLN2oe strain (AID 163);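 also: 0% = growth of vehicle-only control cultures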; settings: S. cerevisiae CLN2oe strain, active compounds read high
Summary of the method: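 Whole-cell yeast growth assay. A strain engineered for altered cell-cycle control received compound, and inhibition relative to vehicle-treated cultures was recorded.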

[10] = NCI Yeast Anticancer Drug Screen. Data for the cln2 rad14 strain (AID 165);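 also: 0% = growth equal to vehicle treated cultures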; settings: S. cerevisiae cln2 rad14 strain, active compounds read high
Summary of the method: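 Yeast strain cln2 rad14, bearing defects in cell cycle control and DNA repair, serves as the test system; values reflect growth inhibition compared with vehicle.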

[11] = NCI Yeast Anticancer Drug Screen. Data for the bub3 strain (AID 167); settings: S. cerevisiae bub3 mutant strain, active compounds read high
Summary of the method: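 Mutant yeast screening strain plus compound; vehicle-treated cultures serve as the 0% inhibition reference.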

[12] = NCI Yeast Anticancer Drug Screen. Data for the wt2 strain (AID 169); settings: S. cerevisiae wt2 strain growth inhibition, active compounds read high
Summary of the method: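 Treated yeast vs. vehicle-treated yeast: growth inhibition determined.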

[13] = NCI Yeast Anticancer Drug Screen. Data for the mlh1 strain (AID 171);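 also: 0% = growth of vehicle-treated control cultures of the same strain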; settings: S. cerevisiae mlh1 strain growth inhibition, active compounds read high
Summary of the method: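 A yeast strain with a defined genetic lesion serves as the test organism. Cultures receive compound or vehicle, and growth is measured.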

[14] = NCI Yeast Anticancer Drug Screen. Data for the mlh1 rad18 strain (AID 175); settings: S. cerevisiae mlh1 rad18 strain growth inhibition, active compounds read high
Summary of the method: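 Steps: expose repair-defective yeast to compound; measure growth; express inhibition against vehicle-treated controls.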

[15] = NCI Yeast Anticancer Drug Screen. Data for the rad18 strain (AID 177); settings: S. cerevisiae rad18 mutant growth inhibition, active compounds read high
Summary of the method: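 Measured value is growth inhibition of a yeast strain bearing a DNA repair alteration, referenced to vehicle-treated cells.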

[16] = at 5.0 µM (retest, dose inferred, filed as 0.5)
[17] = at 50.0 µM (retest, dose inferred, filed as 5.0)

CCCCN(CCC#N)c1ccc(/C=C/c2ccnc3ccccc23)cc1
growth inhibition ([1]; at 1.2 µM): -6% | growth inhibition ([1]; at 3.7 µM): -9% | growth inhibition ([1]; at 11.0 µM): -9% | growth inhibition ([1]; at 33.0 µM): 63% | growth inhibition ([1]; at 100.0 µM): 79% (active) | growth inhibition ([2]; at 1.2 µM): -6% | growth inhibition ([2]; at 3.7 µM): -10% | growth inhibition ([2]; at 11.0 µM): -13% | growth inhibition ([2]; at 33.0 µM): 66% | growth inhibition ([2]; at 100.0 µM): 85% (active) | growth inhibition ([3]; at 1.2 µM): -3% | growth inhibition ([3]; at 3.7 µM): 7% | growth inhibition ([3]; at 11.0 µM): 30% | growth inhibition ([3]; at 33.0 µM): 38% | growth inhibition ([3]; at 100.0 µM): 26% | growth inhibition ([4]; at 1.2 µM): -6% | growth inhibition ([4]; at 3.7 µM): -9% | growth inhibition ([4]; at 11.0 µM): 0% | growth inhibition ([4]; at 33.0 µM): 62% | growth inhibition ([4]; at 100.0 µM): 76% (active) | growth inhibition ([5]; at 1.2 µM): -4% | growth inhibition ([5]; at 3.7 µM): -7% | growth inhibition [5, 16]: 36% | growth inhibition ([5]; at 11.0 µM): -6% | growth inhibition ([5]; at 33.0 µM): 46% | growth inhibition [5, 17]: 30% | growth inhibition ([5]; at 50.0 µM): -15.1% | growth inhibition ([5]; at 100.0 µM): 72% (active) | growth inhibition ([6]; at 1.2 µM): -9% | growth inhibition ([6]; at 3.7 µM): -10% | growth inhibition [6, 16]: 4% | growth inhibition ([6]; at 11.0 µM): -9% | growth inhibition ([6]; at 33.0 µM): 45% | growth inhibition [6, 17]: 80% (active) | growth inhibition ([6]; at 50.0 µM): -6.1% | growth inhibition ([6]; at 100.0 µM): 80% (active) | growth inhibition ([7]; at 1.2 µM): -8% | growth inhibition ([7]; at 3.7 µM): -10% | growth inhibition ([7]; at 11.0 µM): -5% | growth inhibition ([7]; at 33.0 µM): -1% | growth inhibition ([7]; at 100.0 µM): 56% | growth inhibition [8, 16]: -11% | growth inhibition [8, 17]: 77% (active) | growth inhibition ([8]; at 50.0 µM): 14.9% | growth inhibition ([9]; at 1.2 µM): -8% | growth inhibition ([9]; at 3.7 µM): -14% | growth inhibition ([9]; at 11.0 µM): -22% | growth inhibition ([9]; at 33.0 µM): -23% | growth inhibition ([9]; at 100.0 µM): 22% | growth inhibition [10, 16]: 2% | growth inhibition [10, 17]: 12% | growth inhibition ([10]; at 50.0 µM): -9.8% | growth inhibition ([11]; at 1.2 µM): -7% | growth inhibition ([11]; at 3.7 µM): -14% | growth inhibition [11, 16]: -7% | growth inhibition ([11]; at 11.0 µM): -13% | growth inhibition ([11]; at 33.0 µM): -3% | growth inhibition [11, 17]: 73% (active) | growth inhibition ([11]; at 50.0 µM): -8.45% | growth inhibition ([11]; at 100.0 µM): 53% | growth inhibition ([12]; at 1.2 µM): -9% | growth inhibition ([12]; at 3.7 µM): -12% | growth inhibition ([12]; at 11.0 µM): -1% | growth inhibition ([12]; at 33.0 µM): 69% | growth inhibition ([12]; at 100.0 µM): 83% (active) | growth inhibition ([13]; at 1.2 µM): -3% | growth inhibition ([13]; at 3.7 µM): -6% | growth inhibition ([13]; at 11.0 µM): 10% | growth inhibition ([13]; at 33.0 µM): 55% | growth inhibition ([13]; at 100.0 µM): 76% (active) | growth inhibition [14, 16]: 16% | growth inhibition [14, 17]: 74% (active) | growth inhibition ([14]; at 50.0 µM): 11.7% | growth inhibition ([15]; at 1.2 µM): -3% | growth inhibition ([15]; at 3.7 µM): -3% | growth inhibition ([15]; at 11.0 µM): 1% | growth inhibition ([15]; at 33.0 µM): 32% | growth inhibition ([15]; at 100.0 µM): 77% (active)
